Compound activity deposited in PubChem BioAssay by National Center for Advancing Translational Sciences (NCATS).
DRD3 antagonist: D3 dopamine receptor (human) antagonism; P35462; D3R cells, DiscoveRx beta-arrestin luminescence, antagonist mode; stronger effect = lower value; max response, negative = inhibition, %; 360,000 tested, 2.5% active; AID 652054; in the data active = max response below about -50%; inconclusive = no clear call, values can overlap the other calls; also: % is scaled to controls: 0 for no effect and ±100 for the full control effect
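Cells plated overnight at 1500 cells/well, then exposed to library compounds with dopamine controls for 90 minutes at 37 degrees C. DiscoveRx reagent added for 30–60 minutes at room temperature; luminescence read, quantitative HTS format.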
Giardia kill: kills Giardia lamblia; Giardia lamblia trophozoite viability; activity change, % at 7.66 µM, hits read low; 340,000 tested, 0.15% active; in the data active = activity change below about -80%; inconclusive = between about -30% and that limit;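 also: parasites exposed to compound for two days anaerobically before the ATP read; % is scaled to controls: 0 for no effect and ±100 for the full control effect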
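Compounds were tested on trophozoites seeded at 100 cells/well and held 48 hrs at 37 deg C anaerobically. An ATP-based luminescent kit measured the remaining live cells.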
B2AR arrestin: agonists driving beta-arrestin recruitment to human beta2-adrenergic receptor; beta-arrestin recruitment to beta2AR, cell-based reporter; 330,000 tested, 0.02% active; Potency, µM (titrated, usually from 46.1 µM), for the others: top-dose activation, actives largely listed as activators; P07550; active = well fitted activation curve with a large enough effect; inconclusive = small, poorly fitted or top-dose-only effect;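 also: potency is read from the fitted curve at half-maximal effect; 0% = DMSO controls and full agonism = EC100 isoproterenol or metaproterenol; nearly all actives have a fitted effect of over 65% in size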
Target sequence (P07550 whole entry, looked up): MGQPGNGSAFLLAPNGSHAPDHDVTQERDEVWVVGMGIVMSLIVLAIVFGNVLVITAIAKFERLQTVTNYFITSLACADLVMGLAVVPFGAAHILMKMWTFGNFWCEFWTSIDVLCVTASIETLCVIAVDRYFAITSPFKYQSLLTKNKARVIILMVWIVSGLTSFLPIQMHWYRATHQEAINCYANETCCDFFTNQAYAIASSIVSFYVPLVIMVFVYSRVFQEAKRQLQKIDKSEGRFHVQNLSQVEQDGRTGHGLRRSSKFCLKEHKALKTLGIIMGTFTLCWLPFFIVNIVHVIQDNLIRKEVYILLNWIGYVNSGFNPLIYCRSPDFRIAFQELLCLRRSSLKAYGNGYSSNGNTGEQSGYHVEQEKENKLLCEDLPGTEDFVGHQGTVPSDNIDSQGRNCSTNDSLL
DRD3 agonist: agonists of human D3 dopamine receptor; P35462; D3R DiscoveRx beta-arrestin cells, luminescence, 90 min; max activation, %; 410,000 tested, 0.58% active; AID 652048; in the data active = max activation above about 30%; also: 0% is about no effect
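Cells at 1500/well, incubated overnight, then treated with pinned compounds (dopamine as control) for 90 min at 37 degrees C. DiscoveRx reagent added for 30 - 60 minutes at room temperature; luminescence read.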
The depositor's hits bear a star; ? = inconclusive; . = no result given. Only some compounds are listed: those with a hit (about 2.8% of all), similar ones and a draw of the others.

SMILES	DRD3 antagonist	Giardia kill	B2AR arrestin	DRD3 agonist
CCN1CCN(c2ncnc3ccc(Br)cc23)CC1	-66*	3	5%	-1
CN1C2CCC1/C(=C/c1ccccn1)C(=O)/C2=C\c1ccccn1	-70*	-15	0%	-20
COc1cccc(C(=O)CCN[C@@H](C)[C@H](O)c2ccccc2)c1	.	.	.	-12
COc1cc(C[C@H](C)N)c(OC)cc1C	.	.	.	-20
CNC(=O)Oc1cccc(-c2cn3cc(OC(=O)NC)ccc3n2)c1	-4	-8	0%	2
Clc1ccccc1N1CCN(Cc2ccc3c(c2)OCO3)CC1	-88*	15	0%	-14
CCS(=O)(=O)C(C)(C)S(=O)(=O)CC	.	.	.	6
O=P(Nc1cccc(Cl)c1)(Oc1ccccc1)Oc1ccccc1	21	0	0%	32*
ClC1=C(Cl)C2(Cl)C(CBr)CC1(Cl)C2(Cl)Cl (centres undefined)	.	.	.	-12
CN1CC(C(=O)c2ccc(F)cc2)C(c2ccc(F)cc2)C1 (centres undefined)	-129*	14	-1%	-13
C[C@@H](C1CC[C@@]2(O)C3=CC(=O)[C@@H]4C[C@@H](O)[C@@H](O)C[C@]4(C)[C@H]3CC[C@]12C)[C@H](O)CCC(C)(C)O (some centres undefined)	.	4	.	.
O=[N+]([O-])c1oc2ccc3ccccc3c2c1CCO	1	-95*	.	2
NP(=O)(OCCCc1ccccc1)c1ccccc1 (centres undefined)	-15	4	-1%	36*
CC(C)(C)CC(C)(C)c1ccc(O)cc1	.	.	.	7
C[C@H]1CNCCc2ccc(Cl)cc21	.	.	.	-9
CCOP(=S)(OCC)O/N=C(\C#N)c1ccccc1	.	.	.	-2
Cn1c(O)c(C(=N)COc2ccccc2)c(=O)n(C)c1=O	-4	9	4%	45*
CC(c1ccccc1)n1cncc1C(=O)N1CCCC1=O (centres undefined)	28	9	0%	30*
O=S1(=O)N(CCN2CC=C(c3c[nH]c4cc(F)ccc34)CC2)c2cccc3c2N1CCC3	-101*	12	0%	-92
CC(C(=O)c1cn(C)c2ccccc12)c1ccccc1 (centres undefined)	-70*	-4	-1%	20
COC(=O)C1=C(c2ccc(F)cc2OCc2ccccc2)C[C@@H]2CC[C@H]1N2C(=O)NCc1ccccc1	-3	?	-1%	-13
CN1CCC(c2c[nH]c3ccc(O)cc23)CC1	?	-21	.	-1
Cc1cccc(C)c1-n1nnnc1C(c1ccccc1)N1CCC2(CC1)C(=O)NCN2c1ccccc1 (centres undefined)	0	.	.	-15
CCN[C@H](C)Cc1cccc(C(F)(F)F)c1	.	.	.	-27
COc1ccc(CCC(C)NCCc2ccccc2)cc1 (centres undefined)	-26	-16	0%	-21
SMILES	DRD3 antagonist	Giardia kill	B2AR arrestin	DRD3 agonist
O=C1CC(N2CCC(n3c(=O)[nH]c4ccccc43)CC2)C(=O)N1Cc1ccccc1 (centres undefined)	-16	2	0%	1
CC(=O)OCC1=C(C(=O)O)N2C(=O)[C@@H](N)[C@H]2SC1	.	.	.	-11
O=C(c1ccc2c3c(cccc13)CC2)C1CCCN(CC2CC2)C1 (centres undefined)	-81*	43	-1%	-27
CC(C)(O)[C@@H]1[C@H]2OC(=O)[C@@H]1[C@]1(O)C[C@H]3O[C@]34C(=O)O[C@H]2[C@]14C	.	.	.	-2
Cc1ccccc1CCNCc1ccc(Br)cc1	-59*	-1	0%	-4
CCCCn1nnnc1C(c1cccs1)N1CCC2(CC1)C(=O)NCN2c1ccccc1 (centres undefined)	-52*	.	.	-10
COc1cc(CNCCc2c[nH]c3ccccc23)cc(OC)c1OC	3	.	.	-1
COC(=O)C[C@]1(C(=O)OC)CN(C#N)N(c2ccc(Cl)cc2)C12c1ccccc1-c1ccccc12	-74*	9	0%	-8
COc1ccc(C(c2nnnn2-c2c(C)cccc2C)N2CCC3(CC2)C(=O)NCN3c2ccccc2)cc1 (centres undefined)	-54*	.	.	-8
CCC1C2CC3C4N(C)c5ccccc5C45CC(C2C5O)N3[C@@H]1O (some centres undefined)	-70*	20	0%	-21
CC(CCc1ccccc1)NC(C)C(O)c1ccc(O)cc1 (centres undefined)	-70*	0	4%	0
CNCC(=O)c1ccccc1	-51*	-10	.	-42
COC(=O)c1ccc(N2C(=O)CC(N3CCC(n4c(=O)[nH]c5ccccc54)CC3)C2=O)cc1 (centres undefined)	-21	16	0%	-1
O=C(N[C@@H]1N=C(c2ccccc2F)c2cccc3c2N(CC3)C1=O)c1cc2ccccc2[nH]1	.	.	.	-11
CN1CN(c2ccccc2)C2(CCN(CCCSc3ccccc3NC(=O)/C=C/c3ccccc3)CC2)C1=O	-107*	?	.	-10
CC(CN1CCOCC1)C(C#N)(c1ccccc1)c1ccccc1 (centres undefined)	7	10	.	-15
COC(=O)C(O)(c1ccc(NC(=O)c2cccs2)cc1)C(F)(F)F (centres undefined)	-62*	-10	0%	-16
Cc1ccccc1N1CCN(Cc2ccc3c(c2)OCO3)CC1	-76*	-6	0%	-17
CNC(C)CC1CCCCC1 (centres undefined)	.	.	.	-22
CCN(CC)P(=O)(/C=C(\Cl)c1ccccc1)/C=C(\Cl)c1ccccc1	-13	-1	0%	-1
CC(C)Oc1cccnc1N(C)C1CCN(Cc2ccccc2)CC1	-95*	-6	.	0
CCOC(=O)[C@]12Cc3cc(Cl)ccc3[C@H]1N(CC(=O)OC)C(=O)c1ccccc12	-3	.	.	-6
O=c1[nH]c(CN2CC=C(c3ccccc3)CC2)nc2cc(C(F)(F)F)ccc12	-27	12	0%	-1
CCOc1ccc(CNCCc2ccc3c(c2)OCO3)cc1	-86*	-26	0%	-5
COC1=CC(=O)[C@]2(C=C1OC)OC[C@@H]1Oc3c(ccc4c3C=CC(C)(C)O4)C(=O)[C@@H]12	61	-16	0%	70*
SMILES	DRD3 antagonist	Giardia kill	B2AR arrestin	DRD3 agonist
Oc1cc[c]([Hg][Cl])cc1	.	.	.	-30
COC(=O)C1=C(c2ccc(OCc3ccccc3)cc2)C[C@@H]2CC[C@H]1N2C(=O)NCCCc1ccccc1	-51*	-15	-4%	-9
CCOC(=O)[C@]12Cc3cc(OC)ccc3[C@H]1N(C1CCCCC1)C(=O)c1ccccc12	-64*	.	.	-5
COC(=O)C1=C(c2ccc(OCc3ccccc3)cc2)C[C@@H]2CC[C@H]1N2C(=O)NCc1ccc(OC)c(OC)c1	-13	10	18µM*	-3
C=CC(=O)NCNC(=O)C=C	-76*	?	0%	-88
F/C(COc1ccc2c(c1)[nH]c1ccccc12)=C1/CN2CCC1CC2	.	.	.	-14
FC(F)(F)c1ccc2c(c1)N(CCCN1CCN(CCCl)CC1)c1ccccc1S2	-78*	19	0%	-18
O=C(CCCN1CCC(n2c(=O)[nH]c3ccccc32)CC1)c1ccc(F)cc1	-103*	-23	0%	-45
O=C(O)Cn1cc(/C=C2\C(=O)NC(=O)N(Cc3ccco3)C2=O)c2ccccc21	-64*	11	0%	-14
CCCN1CCc2cc(O)cc3c2[C@H]1Cc1ccc(O)c(O)c1-3	?	-13	.	23
C[C@@H]1[C@H](O)[C@@H](C)/C=C/C=C/CC/C=C/C=C/C=C/C=C/[C@H](O[C@H]2O[C@@H](C)[C@H](O)[C@@H](N)[C@H]2O)CC2O[C@](O)(C[C@@H](O)[C@H](O)CC[C@@H](O)C[C@@H](O)C[C@@H](O)CC(=O)O[C@H]1C)C[C@H](O)[C@H]2C(=O)O	.	.	.	4
CCN1C[C@]2(COC)[C@H](O)C[C@H](OC)[C@@]34[C@@H]5C[C@@]6(O)[C@H](OC(=O)c7ccccc7)[C@@H]5[C@@](OC(C)=O)([C@@H]([C@H](OC)[C@H]23)[C@@H]14)[C@@H](O)[C@@H]6OC	.	.	.	-16
c1ccc(CCCN2CCN(CCOC(c3ccccc3)c3ccccc3)CC2)cc1	-76*	-9	.	-7
CC(C)N1CCN(Cc2ccccc2C(F)(F)F)CC1CCO (centres undefined)	-53*	-15	0%	-11
CC(C)NC(C)Cc1ccc(I)cc1 (centres undefined)	-89*	13	0%	-21
